# A549 viability: Nrf2 qHTS screen for inhibitors: counterscreen for cytotoxicity; Potency, µM (series often up to 46 µM), without a hit: top-dose activity change, negative = cytotoxicity, hits mostly inhibitors; AID 504648, 2011; A549 ARE-Fluc cells, CellTiter-Fluor viability, 18-24 h; 390,000 tested, 0.16% active; also: % is scaled to controls: 0 for no effect and ±100 for the full control effect
#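 A549 ARE_Fluc cells in 5% FBS OPTI-MEM were exposed to compounds in concentration-response for 18-24 h at 37 deg C. Viability was read by CellTiter-Fluor fluorescence (Ex 405/Em 525) after 30 min, before the luciferase read.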
# Nrf2 block: Nrf2 qHTS screen for inhibitors | A549 ARE-Fluc reporter, luciferase luminescence, 18-24 h | Potency, µM (highest dose often 46 µM), inactives show at the top dose activity change, negative = inhibition, hits mostly inhibitors | 360,000 tested, 2.1% active | AID 504444, 2011; also: % is scaled to controls: 0 for no effect and ±100 for the full control effect; nearly all actives have a fitted effect of over 60% in size
#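 Nrf2 function is reported as luminescence of an ARE-controlled luciferase in A549 cells. Compounds were tested at several concentrations, and a CellTiter-Fluor read on the same wells flagged cytotoxicity.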
# S2 tox: Viability Counterscreen for Primary qHTS for Inhibitors of ATXN expression | AID 651635, 2014 | Potency, µM (doses to about 56.7 µM), actives largely listed as cytotoxic | S2 cells (HEK-293 line with an ATXN2-luciferase reporter) viability, CellTiter-Fluor protease fluorescence, 24 h | 400,000 tested, 0.49% active; also: nearly all actives have a fitted effect of over 40% in size
# ATXN2 expr inh: Primary qHTS for Inhibitors of ATXN expression | 360,000 tested, 0.72% active | HEK-293 ATXN2-luciferase reporter, luminescence, 24 h | Potency, µM (titrated, usually from 57 µM), for inactives: at the highest dose activity change, negative = inhibition, most hits filed as inhibitors; also: % is scaled to controls: 0 for no effect and ±100 for the full control effect; nearly all actives have a fitted effect of over 55% in size
#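 qHTS (up to 57 uM final) was run with 24 h compound exposure of reporter cells at 37 °C. Each well was multiplexed: SteadyGlo luminescence measured ATXN2-luciferase expression after a fluorogenic Gly-Phe-AFC viability readout (25 uM final).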
# HepG2 tox: qHTS for Inhibitors of TGF-b: Cytotox Counterscreen; HepG2 CAGA-GFP viability, ATP luminescence, 18 h; Potency, µM (titrated, usually from 46.1 µM), for inactives: top-dose activity change, negative = cytotoxicity, actives largely listed as cytotoxic; 410,000 tested, 0.76% active; AID 588856, 2011
#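 CellTiter-Glo luminescence gave cytotoxicity after 18 hours at 37 degrees C. The cells were HepG2 CAGA-GFP in 1% FBS DMEM, stimulated with 500 pg/mL TGF-beta after compound addition. %Activity was normalised to no-cell wells (complete cell-killing) and DMSO (no toxicity), and curves were fitted and classified.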
# TGFb SMAD3 inh: qHTS for Inhibitors of TGF-b. HepG2 CAGA-GFP TGF-b/SMAD3 reporter, GFP fluorescence, 18 h; TGF-beta stimulated, 500 pg/mL final. Potency, µM (highest dose often 46.1 µM), without a hit: at the top dose activity, negative = inhibition, actives largely listed as inhibitors. 410,000 tested, 1.2% active; also: % is scaled to controls: 0 for no effect and ±100 for the full control effect; nearly all actives have a fitted effect of over 65% in size
#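 TGF-beta reporter screen: HEPG2 CAGA-GFP, 1% FBS, 500 pg/mL TGF-beta final, 18 h; per-cell GFP summed per well; curves fitted and categorized by class.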
# Starred values were filed as active, the others as inactive; i = inactive; ? = inconclusive; . = not tested or not shown; [ ] = remark or other dose. Compounds with a hit are over-represented: about 3.8% of the library has one in this group of screens. Calls follow the shape of the dose curve; as a rule, active = well fitted curve in the direction sought with a large enough effect; inconclusive = small, poorly fitted or top-dose-only effect, or another doubt; inactive = no such curve, though single readings can be large; an effect the other way counts as inactive or inconclusive. Potency is read from the fitted curve at half-maximal effect.
SMILES,A549 viability,Nrf2 block,S2 tox,ATXN2 expr inh,HepG2 tox,TGFb SMAD3 inh
O=c1cc(CCl)nc2sc3ccccc3n12,-6.4%,-6.8%,?,28.0%[11.3 µM],15.8µM*,?
Nc1ccc2nn(-c3ccccc3)nc2c1,-1.2%,?,.,27.5%,-23.2%,-28.1%
O=C1COc2ccc(C(=O)CSc3ccccc3C(=O)O)cc2N1,0.5%,-25.7%,i,-23.9%,-5.9%,-0.3%
Cc1oc2ccc(O)c(CN(C)Cc3ccccc3)c2c1C(=O)Nc1cccc(C(F)(F)F)c1,0.3%,?,.,.,10µM*,?
CC[N+](C)(CC)CCC(c1ccccc1)C1CCCCC1 (stereo not drawn),2.0%,9.2%,i,-7.1%,-4.9%,12.9%
Cc1nc(N2CCN(C(=O)c3cccs3)CC2)c2c3c(sc2n1)CCCC3,?,18.4µM*,i,?,-4.2%,-23.4%
Cc1ccc(CNc2ccc3nnc(-c4ccccc4)n3n2)cc1,-4.1%,-3.7%,i,6.0%,-1.5%,6.4%
CCO[C@@H]1OC(C(=O)N2CCN(Cc3ccccc3)CC2)=C[C@H](c2ccc(Br)cc2)[C@H]1CCCO,-6.8%,-5.1%,?,-36.1%,-3.6%,-25.9%
CCC(=O)N1N=C(c2ccc(C)cc2)CC1c1ccco1 (stereo not drawn),-4.3%,0.4%,i,-4.6%,-46.7%,-19.2%
Cc1cc(C)c(C)c(S(=O)(=O)N(C)CCc2ccccn2)c1C,5.3%,?,i,9.7%,-16.1%,?
CCN(CC)S(=O)(=O)c1ccc(N2CCOCC2)c(NC(=S)NC(=O)c2ccco2)c1,8.4%,-25.4%,i,?,8.6%,3.8%
Cc1cccc(N2C(=O)CC(Sc3nc(-c4ccccc4)c4cc(Cl)ccc4n3)C2=O)c1 (stereo not drawn),-0.3%,.,i,0.8%,0.1%,5.4%
CC(C)OC(=O)NC(C)(C)COC(=O)Nc1cccc(Cl)c1,-26.0%,10.3µM*,i,-24.3%,-9.9%,-21.4%
Brc1ccc2c(c1)OCCOCCOc1cc(Br)ccc1OCCOCCOCCO2,?,?,?,15.8µM*,-40.6%,?
COCCNC(=S)N1CCC(C(=O)c2ccc(F)cc2)CC1,10.5%,?,i,.,-2.0%,-2.5%
CC(C)c1ccc(NC(=O)Nc2nc(C(N)c3ccccc3)cs2)cc1 (stereo not drawn),.,.,.,?,11.2µM*,11.2µM*
CC(C)CN1CCC(C(=O)NC(c2ccc(F)cc2)c2ccc3ccccc3n2)CC1 (stereo not drawn),.,.,?,7.2%,-29.0%,-32.4%
O=C(Nc1cc2cccc([N+](=O)[O-])c2oc1=O)c1cccs1,-0.7%,?,i,3.6%,-39.3%,?
Cn1nc(C(=O)OCC(=O)Nc2ccccc2[N+](=O)[O-])c2ccccc2c1=O,2.5%,5.2%,i,-5.5%,9.9%,14.3%
CC(C)CC(=O)Nc1c(C(=O)N2CCN(c3ccccc3F)CC2)oc2ccccc12,-11.8%,25.9µM*,.,.,7.2%,-3.0%
O=C(Cn1cc(/C=C\[N+](=O)[O-])c2ccccc21)Nc1ccccc1,?,-32.7%,.,?,11.2µM*,8.91µM*
CCOC(=O)N1CCN(C(=O)c2ccc(S(=O)(=O)Nc3ccc(C)cc3)cc2)CC1,-16.2%,10.3µM*,i,-13.6%,-1.7%,-17.0%
CCC(=O)NC(c1cccs1)c1ccc2cccnc2c1O (stereo not drawn),-7.8%,?,?,.,0.8%,1µM*
COc1ccc(-n2sc3ccccc3c2=O)cc1,.,.,.,?,12.6µM*,20µM*
CCC(C)NC(=O)c1nn(-c2ccc(C)cc2)nc1CO (stereo not drawn),-6.3%,-3.5%,.,.,-5.0%,-11.8%
Cc1ccc(Cn2c(C(=O)O)c(CNCc3ccc(C)o3)c3ccc(C)cc32)cc1,-21.0%,19.7%,.,0.0%,-69.5%,?
